# Test results taken from the supplement of paper PMC9262897, “Low-cost anti-mycobacterial drug discovery using engineered E. coli” (Nature Communications, 2022).
# Counter-ions that a name gives are not always drawn. ± gives the standard deviation of the averaged measurements.
# Experiments:
# Assay in all cases: growth (OD600 after 10 h); higher = more growth (less inhibition)
# [1] = test system: E. coli TESEC Alr+ wild-type control; conditions: compound 0.1 mM; raw OD600 reference: median of DMSO wells 0.241, cell-free background 0.041
# Protocol: (§1)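 TESEC Mtb Alr E. coli, or the Alr+ wild-type control, in 384-well plates with Prestwick library compounds at 0.1 mM and 1% DMSO, across arabinose induction levels of 1E3 to 1E7 nM. Growth is read as OD600 after 10 h at 37 °C in triplicate biological replicates.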
# E. coli TESEC Mtb Alr [2] = conditions: compound 0.1 mM
# Protocol: as §1
# E. coli TESEC Mtb Asd = conditions: compound 0.1 mM
# Protocol: (§2)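 TESEC E. coli strains in which the native enzyme is deleted and replaced by arabinose-inducible Mtb Asd, DapB, CysH or TrpD, each grown in its selective medium. Strains were screened against the Prestwick library at 0.1 mM and 1% DMSO in 384-well format at low and high arabinose induction. Growth is read as OD600 after 10 h in triplicate.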
# E. coli TESEC Mtb DapB = conditions: compound 0.1 mM
# Protocol: as §2
# [3] = test system: E. coli TESEC Alr+ wild-type control; conditions: compound 0.1 mM; raw OD600 reference: median of DMSO wells 0.49, cell-free background 0.052
# Protocol: (§3)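 TESEC Mtb Alr E. coli (ΔaraC ΔtolC ΔentC Δalr ΔdadX, arabinose-inducible Mtb Alr) or the Alr+ wild-type control strain, grown in defined M9-fructose medium without D-alanine in 96-well plates with Prestwick library compounds at 0.1 mM and 1% DMSO. Low Alr induction is 0.1 µM arabinose and high induction is 10 mM arabinose.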
# E. coli TESEC Mtb Alr [4] = conditions: compound 0.1 mM; remark: listed apart in the source
# Protocol: as §3
# [5] = arabinose 1000 nM, raw OD600 reference: median of DMSO wells 0.294, cell-free background 0.041
# [6] = arabinose 10000 nM, raw OD600 reference: median of DMSO wells 0.264, cell-free background 0.041
# [7] = arabinose 100000 nM, raw OD600 reference: median of DMSO wells 0.201, cell-free background 0.041
# [8] = arabinose 1000000 nM, raw OD600 reference: median of DMSO wells 0.193, cell-free background 0.041
# [9] = arabinose 10000000 nM, raw OD600 reference: median of DMSO wells 0.146, cell-free background 0.041
# [10] = arabinose induction (level): High, raw OD600 reference: median of DMSO wells 0.331, cell-free background 0.041
# [11] = arabinose induction (level): Low, raw OD600 reference: median of DMSO wells 0.417, cell-free background 0.041
# [12] = arabinose induction (level): High, raw OD600 reference: median of DMSO wells […], cell-free background 0.041
# [13] = arabinose induction (level): Low, raw OD600 reference: median of DMSO wells 0.227, cell-free background 0.041
# [14] = arabinose 100 nM, raw OD600 reference: median of DMSO wells 0.413, cell-free background 0.052
# [15] = arabinose 10000000 nM, raw OD600 reference: median of DMSO wells […], cell-free background 0.052
SMILES,growth [1],growth (E. coli TESEC Mtb Alr [2]; [5]),growth (E. coli TESEC Mtb Alr [2]; [6]),growth (E. coli TESEC Mtb Alr [2]; [7]),growth (E. coli TESEC Mtb Alr [2]; [8]),growth (E. coli TESEC Mtb Alr [2]; [9]),growth (E. coli TESEC Mtb Asd; [10]),growth (E. coli TESEC Mtb Asd; [11]),growth (E. coli TESEC Mtb DapB; [12]),growth (E. coli TESEC Mtb DapB; [13]),growth [3],growth (E. coli TESEC Mtb Alr [4]; [14]),growth (E. coli TESEC Mtb Alr [4]; [15])
COc1ccc(-c2cc(=O)c3c(O)cc(O[C@@H]4O[C@H](CO[C@@H]5O[C@@H](C)[C@H](O)[C@@H](O)[C@H]5O)[C@@H](O)[C@H](O)[C@H]4O)cc3o2)cc1O [Diosmin],0.296 ± 0.0078,0.334 ± 0.01,0.277 ± 0.0034,0.248 ± 0.011,0.192 ± 0.013,0.1645 ± 0.00064,0.421 ± 0.085,0.358 ± 0.04,0.225 ± 0.016,0.243 ± 0.017,0.578 ± 0.14,0.437 ± 0.026,0.426 ± 0.065
CN1C(=O)CC(c2ccccc2)C1=O (stereo not drawn) [Phensuximide],0.244 ± 0.0072,0.299 ± 0.0059,0.281 ± 0.0045,0.183 ± 0.022,0.231 ± 0.02,0.138 ± 0.011,0.338 ± 0.022,0.401 ± 0.035,0.174 ± 0.0062,0.219 ± 0.015,0.544 ± 0.076,0.431 ± 0.015,0.357 ± 0.0052
CC(C)NC[C@H](O)COc1ccc(CC(N)=O)cc1 [(S)-(-)-Atenolol],0.244 ± 0.0056,0.288 ± 0.016,0.2708 ± 0.0025,0.214 ± 0.04,0.184 ± 0.0026,0.1491 ± 0.0014,0.287 ± 0.095,0.343 ± 0.051,0.193 ± 0.037,0.222 ± 0.03,0.528 ± 0.092,0.413 ± 0.01,0.341 ± 0.022
Cc1oncc1C(=O)Nc1ccc(C(F)(F)F)cc1 [Leflunomide],0.139 ± 0.0056,0.149 ± 0.0026,0.1904 ± 0.0019,0.138 ± 0.0062,0.106 ± 0.0035,0.096 ± 0.00046,0.381 ± 0.085,0.327 ± 0.018,0.226 ± 0.028,0.255 ± 0.034,0.3131 ± 0.0014,0.364 ± 0.021,0.158 ± 0.027
CN(C)CCCSC(=N)N [Dimaprit dihydrochloride],0.2627 ± 0.0019,0.308 ± 0.011,0.267 ± 0.0039,0.205 ± 0.014,0.201 ± 0.015,0.131 ± 0.0034,0.255 ± 0.035,0.409 ± 0.093,0.196 ± 0.006,0.199 ± 0.016,0.617 ± 0.017,0.406 ± 0.015,0.349 ± 0.019
CNCCc1ccccn1 [Betahistine mesylate],0.251 ± 0.0026,0.302 ± 0.006,0.269 ± 0.0066,0.243 ± 0.047,0.182 ± 0.0047,0.164 ± 0.005,0.299 ± 0.087,0.4 ± 0.042,0.217 ± 0.025,0.25 ± 0.017,0.557 ± 0.1,0.408 ± 0.014,0.319 ± 0.025
Cc1cc2cc3c(C)cc(=O)oc3c(C)c2o1 [Trioxsalen],0.253 ± 0.0068,0.312 ± 0.0079,0.258 ± 0.008,0.192 ± 0.0079,0.161 ± 0.0053,0.1653 ± 0.0007,0.454 ± 0.015,0.423 ± 0.0095,0.231 ± 0.032,0.237 ± 0.012,0.438 ± 0.0099,0.4096 ± 0.0037,0.324 ± 0.024
Cc1scc2c1N(C(=O)CN1CCN(C)CC1)c1ccccc1NC2=O [Telenzepine dihydrochloride],0.242 ± 0.0054,0.309 ± 0.0066,0.241 ± 0.0053,0.208 ± 0.012,0.162 ± 0.0049,0.153 ± 0.0031,0.321 ± 0.083,0.442 ± 0.025,0.1919 ± 0.0014,0.264 ± 0.071,0.545 ± 0.024,0.407 ± 0.011,0.338 ± 0.0097
Cc1cc(C(C)(C)C)c(O)c(C)c1CC1=NCCN1 [Oxymetazoline hydrochloride],0.236 ± 0.0092,0.302 ± 0.0066,0.263 ± 0.014,0.196 ± 0.011,0.17 ± 0.011,0.165 ± 0.011,0.372 ± 0.07,0.416 ± 0.035,0.202 ± 0.016,0.251 ± 0.028,0.514 ± 0.062,0.414 ± 0.013,0.328 ± 0.011
C[C@@H](O)[C@H]1C(=O)N2C(C(=O)O)=C(S[C@@H]3CN[C@H](C(=O)N(C)C)C3)[C@H](C)[C@H]12 [Meropenem],0.0404 ± 0.00057,0.0418 ± 0.0014,0.0448 ± 0.0059,0.0523 ± 0.0007,0.0817 ± 0.0057,0.0962 ± 0.003,0.138 ± 0.0038,0.0552 ± 0.0001,0.135 ± 0.0089,0.169 ± 0.013,0.0604 ± 0.0014,0.04557 ± 0.00025,0.0882 ± 0.013
COC(=O)Nc1nc2cc(Sc3ccccc3)ccc2[nH]1 [Fenbendazole],0.233 ± 0.0041,0.273 ± 0.022,0.273 ± 0.012,0.189 ± 0.012,0.195 ± 0.057,0.144 ± 0.0032,0.382 ± 0.11,0.434 ± 0.018,0.2 ± 0.013,0.252 ± 0.041,0.56 ± 0.072,0.421 ± 0.0066,0.352 ± 0.025
C#C[C@]1(O)CC[C@H]2[C@@H]3CCC4=CC(=O)CC[C@@H]4[C@H]3CC[C@@]21C [Norethindrone],0.196 ± 0.042,0.221 ± 0.017,0.221 ± 0.012,0.179 ± 0.012,0.1044 ± 0.00092,0.134 ± 0.0033,0.286 ± 0.041,0.362 ± 0.058,0.183 ± 0.0096,0.21 ± 0.042,0.427 ± 0.016,0.397 ± 0.0089,0.233 ± 0.014
CC(=O)OCC(=O)[C@@]12OC(C)(C)O[C@@H]1C[C@H]1[C@@H]3C[C@H](F)C4=CC(=O)C=C[C@]4(C)[C@@]3(F)[C@@H](O)C[C@@]12C [Fluocinonide],0.229 ± 0.0095,0.279 ± 0.012,0.275 ± 0.01,0.195 ± 0.015,0.213 ± 0.041,0.163 ± 0.037,0.434 ± 0.046,0.505 ± 0.0079,0.222 ± 0.013,0.234 ± 0.033,0.499 ± 0.058,0.432 ± 0.041,0.344 ± 0.033
O=C1NCN(c2ccccc2)C12CCN(CCCC(c1ccc(F)cc1)c1ccc(F)cc1)CC2 [Fluspirilen],0.0416 ± 0.0009,0.044 ± 0.0032,0.0402 ± 0.00092,0.0775 ± 0.0044,0.0438 ± 0.0018,0.0681 ± 0.0024,0.0816 ± 0.034,0.0703 ± 0.0098,0.167 ± 0.014,0.19 ± 0.021,0.055 ± 0.0016,0.0516 ± 0.00059,0.0605 ± 0.008
CN1CCN2c3ncccc3Cc3ccccc3C2C1 (stereo not drawn) [Mirtazapine],0.217 ± 0.0068,0.281 ± 0.0088,0.2774 ± 0.0027,0.225 ± 0.025,0.182 ± 0.021,0.162 ± 0.0043,0.261 ± 0.11,0.29 ± 0.013,0.212 ± 0.0063,0.249 ± 0.019,0.468 ± 0.035,0.414 ± 0.014,0.336 ± 0.014
C#C[C@]1(O)CC[C@H]2[C@@H]3CCc4cc(O)ccc4[C@H]3CC[C@@]21C [Ethinylestradiol],0.0556 ± 0.00079,0.0489 ± 0.0023,0.0421 ± 0.00055,0.0506 ± 0.0016,0.0444 ± 0.00061,0.05593 ± 0.00015,0.112 ± 0.017,0.0911 ± 0.062,0.0856 ± 0.007,0.0703 ± 0.0015,0.0818 ± 0.0029,0.303 ± 0.024,0.0705 ± 0.016
